Hits are enriched below; roughly 3.9% of the tested compounds scored in any of these assays.
HSF1 inhib: HSF1 inhibition; 300,000 tested, 0.77% active; activity change, negative = inhibition, % at 7.5 µM (by protocol); NIH3T3-HGL HSE-luciferase, MG132-induced, luminescence 8 h; hits give low values;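 active means more than half of replicate wells show activity change below -50%, luminescence cut by over half; inconclusive means some wells, but at most half, below -50%; inactive means no replicate well below -50%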;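 further: luciferase reports HSF-1 transcriptional activity via heat shock element; 0% = median of DMSO wells and -100% = zero luminescence signal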
Wnt act: Wnt/beta-catenin pathway activation; 300,000 tested, 1.2% active; Wnt/beta-catenin reporter cell assay, activator, plate reader; activation, % at 9.35 µM; in the data active means activation above about 30%, passing the limit was not always enough; inconclusive means no clear call, values can overlap the other calls;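 further: 0% = neutral control wells and 100% = positive control wells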
esBAF inh: inhibitors of esBAF chromatin remodeling in mouse ES cells | reporter increase, % at 12.5 µM | 350,000 tested, 2% active | Bmi1-luciferase knock-in reporter, 24 h; 100% = twice the neutral-well signal; in the data active means activation above about 40%; inconclusive means no clear call, values can overlap the other calls;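 further: 0% = median of the plate's neutral control wells and 100% = double that signal; a rise in the Bmi1 reporter signal indicates esBAF inhibition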
MITF TRPM1 HTS: MITF TRPM1 promoter activation in melanoma cells | SK-MEL-5 TRPM1-promoter luciferase, 24 h; % of positive control, neutral wells = 0 | activation, % at 12.5 µM | 300,000 tested, 0.75% active | AID 588334;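 active means mean activation of at least 80% with every replicate also reaching 80%; inconclusive means mean reaches 80% but some replicate falls short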;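 further: 0% = neutral control wells and 100% = parthenolide positive control wells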
HSF1 activator: increases HSF-1 driven luciferase reporter signal | 300,000 tested, 1.7% active | activation, % at 9 µM | NIH3T3-HGL HSF-1 luciferase reporter, MG132, 8 h; 100% = twice DMSO control signal;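 active means mean replicate activation of at least 50% with a set share of replicates each reaching 50%; inconclusive means only one of those two conditions met; inactive means mean below 50% and too few replicates reaching it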;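 further: 0% = median of the neutral control wells and 100% = twice that signal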
* hit, by the source's call; ? = inconclusive; nt = no result shown; ! = not confirmed by another sample.

SMILES | HSF1 inhib | Wnt act | esBAF inh | MITF TRPM1 HTS | HSF1 activator
COc1ccc(-c2cc3ccc(F)cc3cn2)cc1 | nt | ? | -6 | 55 | nt
C[C@@H]1CN([C@H](C)CO)C(=O)c2cccc(NC(=O)C3CC3)c2O[C@H]1CN(C)Cc1ccc(Oc2ccccc2)cc1 | nt | nt | -1 | nt | nt
CO[C@@H]1CN(C)C(=O)c2ccc(NC(=O)c3ccc4c(c3)OCO4)cc2OC[C@@H](C)NC[C@@H]1C | nt | nt | -2 | nt | nt
Cc1cc(C(=O)COC(=O)c2ccc(Br)o2)c(C)n1Cc1ccco1 | 9 | 60* | nt | nt | 13
CCS(=O)(=O)C(=C1NCCO1)S(=O)(=O)CC | 10 | nt | 1 | -2 | 52*
Cc1ccc(Cn2c(=O)sc3ccccc3c2=O)cc1 | 5 | nt | -2 | 7 | 6
COc1ccc(N(CC(=O)N2CCN(C)CC2)S(=O)(=O)c2ccccc2)cc1 | -11 | -3 | -4 | -3 | 2
O=C1CC(NNc2nc3ccccc3s2)C(=O)N1c1ccc(F)cc1 (stereo unspecified) | 32 | -1 | -2 | nt | 41
CN1c2ccsc2C(O)=C(C(=S)Nc2ccccc2)S1(=O)=O | 5 | 7 | -4 | -1 | -1
COC1CCCN(C(=O)c2ccc3oc(Cc4ccc(Cl)cc4)nc3c2)C1 (stereo unspecified) | 7 | 0 | -1 | 1 | 10
Oc1ccc(Nc2ccc3ccccc3c2)cc1 | nt | 0 | 49* | nt | nt
COc1ccc(F)cc1-c1cc(C(=O)NC2CCCCC2)[nH]n1 | nt | 2 | 49* | nt | nt
C[C@@H]1CN([C@H](C)CO)C(=O)c2cc(NS(=O)(=O)c3ccc(F)cc3)ccc2O[C@H]1CN(C)C | nt | nt | 2 | nt | nt
O=S(=O)(c1ccc(Cl)c(NC(=S)N/N=C/c2ccc(O)cc2)c1)N1CCOCC1 | 13 | nt | nt | -1 | 56*
CN(CC(=O)Nc1ccc(F)cc1)C(=O)CSc1nnc(Cc2ccccc2)o1 | nt | 63* | 0 | -12 | nt
O=C(NCc1ccncc1)C1CCN(S(=O)(=O)c2cccc(C(F)(F)F)c2)CC1 | -53* | 0 | -2 | 4 | -62
COc1ccccc1-c1nnc(-c2ccc(N3CCOCC3)cc2)o1 | 16 | nt | nt | 74 | 59*
Cc1ccccc1Oc1cc(NC(=O)Cn2cnc([N+](=O)[O-])c2)cc([N+](=O)[O-])c1 | 28 | -2 | nt | -16 | 75*
C[C@H](CO)N1C[C@H](C)[C@@H](CN(C)Cc2ccc(-c3ccccc3)cc2)Oc2ccc(NC(=O)C3CC3)cc2CC1=O | nt | nt | -1 | nt | nt
CC(=O)c1ccc(OCC(O)CN2CCN(Cc3ccc4c(c3)OCO4)CC2)cc1 (stereo unspecified) | -61*! | -2 | 3 | 4 | -7
O=C(Nc1ccc2c(c1)oc1ccccc12)c1ccc(Br)o1 | 2 | -2 | 83* | 76 | 19
O=C(NCC1CCCO1)C(c1ccncc1)N(Cc1cccs1)C(=O)Cn1nnc(-c2ccc(F)cc2)n1 (stereo unspecified) | 4 | -1 | nt | -8 | -2
O=c1/c(=C/c2ccccc2)sc2nnc(-c3cccs3)n12 | 27 | 2 | nt | nt | 64*
O=C(Nc1ccccc1F)c1ccc([N+](=O)[O-])s1 | 68 | 12 | nt | -33 | 101*
COC(=O)C(Cc1ccc(O)cc1)N1Cc2ccccc2C1=O (stereo unspecified) | 6 | 23 | ? | 91* | 13
SMILES | HSF1 inhib | Wnt act | esBAF inh | MITF TRPM1 HTS | HSF1 activator
CN(C)C(=O)[C@H]1[C@H](CO)[C@H]2Cn3c(ccc(-c4ccncc4)c3=O)[C@H]2N1Cc1ccccc1F | nt | nt | 1 | nt | nt
CCc1cc(C(=O)OC)c(NC(=O)c2ccoc2C)s1 | -5 | 1 | -13 | -2 | -1
Brc1ccc(/C=C/C=N/Nc2nc3ccccc3s2)cc1 | 3 | nt | 25 | 44 | 12
Brc1ccsc1/C=N/Nc1ccccc1 | -4 | 41* | nt | nt | 2
COc1ccc2nc(-c3ccccc3)[nH]c(=O)c2c1 | nt | 3 | 44* | 34 | nt
C[C@@H]1CN([C@@H](C)CO)C(=O)CCCn2nncc2CO[C@@H]1CN(C)Cc1cccc(O)c1 | nt | nt | 0 | nt | nt
COCc1cc(C)nc(SCC(=O)Nc2ccccc2N2CCOCC2)c1C#N | 25 | -2 | 0 | 7 | 65*
COc1ccccc1-n1ccnc(SCC(=O)NCc2ccccc2)c1=O | -55* | 0 | 4 | -5 | -66
Cc1ccc(-c2nc(NC(=O)c3nn(C)cc3[N+](=O)[O-])sc2C)cc1 | 8 | -1 | -83 | -85 | 28
CCOC(=O)/C(C#N)=C\c1cc(C)n(-c2ccccc2)c1C | -63* | 12 | -34 | nt | -69
Cc1ccc(CSc2nnc(Nc3ccc(C)cc3)s2)cc1 | 2 | nt | -1 | nt | 7
CCOC(=O)c1ccc2nc(NC(=O)c3ccco3)sc2c1 | 28 | 74* | -35 | 27 | 69*
CO[C@H]1CN(C)C(=O)c2ccc(NS(C)(=O)=O)cc2OC[C@H](C)N(CC2CCOCC2)C[C@H]1C | nt | nt | -1 | nt | nt
COc1ccc(C2/C(=C(/O)c3ccc(C)cc3)C(=O)C(=O)N2c2ccccn2)cc1 (stereo unspecified) | -8 | 2 | 7 | 12 | 8
O=C(O)c1ccc(-c2nc(-c3ccc(Cl)cc3)cs2)cc1 | 11 | -4 | nt | 118* | 49
CCOC(=O)C1=NN(C(=O)c2cccc(Br)c2)C(O)(C(C)(C)C)C1 (stereo unspecified) | 7 | nt | nt | nt | 18
Cc1cccc(-n2c(C)cc(C=C(C#N)C#N)c2C)c1 | 10 | nt | nt | -3 | -3
Cc1cccc(NC(=S)NNC(=O)c2csc(C(C)C)c2)c1 | 10 | 50* | 6 | nt | 17
C[C@@H](NC(=O)C[C@H]1C=C[C@@H](NC(=O)C2CC2)[C@@H](CO)O1)c1ccccc1 | nt | nt | -1 | nt | nt
Cc1cc(C)c(-c2nc3ccccc3s2)[nH]1 | 21 | 14 | 76* | 15 | 49
Fc1ccc(-c2csc(N3CCSCC3)n2)cc1 | -2 | 4 | 46* | 51 | 28
OC[C@H]1[C@@H](c2ccc(-c3cccnc3)cc2)[C@H]2CN(CC3CC3)CCCCN21 | nt | nt | 0 | nt | nt
COc1ccc(NC(=O)c2cc3ccccc3cc2OC)cc1 | 17 | 23 | 28 | 63 | 36
c1coc(CSc2ncnc3c2oc2ccccc23)c1 | 29 | 35* | 56* | nt | 66*
COc1ccc(S(=O)(=O)Nc2ccc3c(c2)C(=O)N([C@H](C)CO)C[C@@H](C)[C@H](CN(C)C(=O)Nc2ccc4c(c2)OCO4)OCCCC[C@@H](C)O3)cc1 | nt | nt | 11 | nt | nt
CCOc1cc2c(cc1OCC)C(c1ccc(F)cc1)NCC2 (stereo unspecified) | -2 | -19 | -3 | -2 | 3
CCOC(=O)C(=O)Nc1nccs1 | -6 | -3 | -3 | -23 | 4
Nc1c(C(=O)Nc2ccc3c(c2)OCCO3)nnn1Cc1cccc(Cl)c1 | 21 | 47* | 55* | 101* | 40
